The record followed here is PubChem BioAssay AID2685 (National Center for Advancing Translational Sciences (NCATS), 2010).

Among all 320,000 compounds or so, about 2,100 (0.66%) were called active. Not shown: some 53% with an inconclusive outcome. Calls come from the whole dose curve; as a rule, active = well fitted inhibition curve with a large enough effect in the signal ratio, with a control signal flat (not every such curve was filed as active); inconclusive = small, poorly fitted or top-dose-only effect, or effect the other way, or a change in a side signal; inactive = flat fitted curve, though single readings scatter; the % refers to the signal ratio. This excerpt belongs to a sample that is enriched for actives.
Potency is the fitted concentration of half-maximal effect.

This assay in a line: qHTS Assay for Lipid Storage Modulators in Drosophila S3 Cells.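 For cell number change: cells counted by Cell Tracker Red CMTPX staining in the red channel.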 For lipid storage change, negative = inhibition: % is set by controls: 0 for no effect and ±100 for the full control effect. The following applies: BODIPY lipid droplet fluorescence, 18-24 h, cells fed with added oleic acid; cell number change: measured here: cell count max response; series mostly up to 46.1 µM; lipid storage change, negative = inhibition: at the top concentration. In outline: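 Drosophila S3 cells got compounds at several concentrations plus oleic acid (400 uM solution). Laser-scanning cytometry with 488 nm excitation read lipid droplets at 500-530 nm and cells at 575-640 nm. Percent activity was relative to 20 uM Triacsin C.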
In the case of `Cc1cc(=O)[nH]c(SCC(N)=O)c1C#N`, the Potency was 23.1 µM (active) and the cell number change is -10.4%.

On to `COC(=O)c1ccccc1NC(=O)COC(=O)CO/N=C(\C)c1ccc2c(c1)OCO2`, for which the result was inactive and the cell number change was -2.37%. As to `CCOC(=O)C1CCCN(CCC(C)c2ccccc2)C1` (configuration not stated), the result was inactive and the cell number change was 2.31%.

For `Cc1c(C(=O)N/N=C/C(C)C)[nH]c2ccc([N+](=O)[O-])cc12`, the “lipid storage change, negative = inhibition” value is 1.18% (inactive) and the cell number change is -4.9%. For `CCC(C)(CC(=O)Nc1nccs1)c1ccccc1` (configuration not stated), the “lipid storage change, negative = inhibition” value is 9.71% (inactive) and the cell number change amounted to 7.48%. With `CCn1cc([N+](=O)[O-])c(C(=O)N2CCCCCC2)n1`, the “lipid storage change, negative = inhibition” value is 0.775% (inactive) and the cell number change is 11.5%. Taken in the same sequence, the figures for `CC(C)C1Oc2ccccc2N(CC(=O)N(Cc2ccncc2)Cc2ccco2)C1=O` (configuration not stated) were 0.319% (inactive) and -0.805%. Turning to `CCN1CCN(S(=O)(=O)c2cccc3nsnc23)CC1`, the “lipid storage change, negative = inhibition” value was -15.7% (inactive) and the cell number change was -12.7%. In the case of `Cc1ccc(N=Nc2ccc3ccccc3c2O)cc1`, the Potency was 0.058 µM (active) and the cell number change is 1.47%. For the compound `COCCNC(=O)CN1C(=O)NC2(CCCc3cc(OC)ccc32)C1=O` (configuration not stated), the “lipid storage change, negative = inhibition” value was 5.71% (inactive). `Cc1cc(NC(C)C)n2c(nc3ccccc32)c1C#N`: the Potency was 16.4 µM (active) and the cell number change came to -88.9%. As for `C=CCNC(=S)/N=c1/ccccn1C`, the “lipid storage change, negative = inhibition” value was -4.8% (inactive) and the cell number change turned out to be -1.1%. With `Cc1cccc(N(C)S(=O)(=O)c2c[nH]c3ccc([N+](=O)[O-])cc23)c1`, the Potency is 2.59 µM (active) and the cell number change is -6.19%.

With `O=C1COc2ccc(C(=O)CSc3ccccc3C(=O)O)cc2N1`, the “lipid storage change, negative = inhibition” value is 13.1% (inactive) and the cell number change is 8.27%. As for `C/C(=N\NC(=O)c1cccs1)c1cccnc1`, the “lipid storage change, negative = inhibition” value is -0.0778% (inactive) and the cell number change is 20.6%. Taken in the same sequence, the figures for `CC(=O)c1ccc(OCC(=O)Nc2ccccc2N2CCCC2)cc1` were -11.1% (inactive) and -18%. Consider `CC1(C)C2CCC(C2)C1(C)NC(=O)C[N+](C)(C)C` (configuration not stated), for which the “lipid storage change, negative = inhibition” value was -8.8% (inactive) and the cell number change was 7.74%. Taken in the same sequence, the figures for `O=C(NCCO)C(=O)NCC1OCCCN1S(=O)(=O)c1cc(F)ccc1F` (configuration not stated) were 27.4% (inactive) and 0.587%. As for `CCOc1ccccc1N(CC(=O)NCC1CCCO1)C(=O)CCC(=O)Nc1cc(C)on1` (configuration not stated), the result was inactive and the cell number change came to 6.09%.

For `Cc1ccccc1N(CC(=O)NCc1ccco1)C(=O)CCC(=O)Nc1nccs1`, the “lipid storage change, negative = inhibition” value was 20.4% (inactive) and the cell number change was 7.88%.

As to `O=S(=O)(CCc1ccccc1)N1CCOCC1`, the Potency is 5.8 µM (active) and the cell number change was 1.99%. With `Nc1nonc1-n1nnc(C(=O)N/N=C/c2ccoc2)c1-c1ccccc1`, the outcome was inactive and the cell number change worked out at 11.3%. Regarding `Cc1ccsc1C(=O)Nc1ccc2c(c1)OCCO2`, the “lipid storage change, negative = inhibition” value is 1.81% (inactive). Same read-out and setting: with `COc1ccc(C(=O)NCCNc2nc3ccc(C)cc3cc2C#N)cc1OC` the figure was 19.1% (inactive). In the case of `O=C(NCCc1cnn(-c2ccccc2)c1)c1cc(COc2c(F)cccc2F)on1`, the “lipid storage change, negative = inhibition” value is 15.2% (inactive) and the cell number change was found to be 0.269%. Regarding `COC(=O)c1cc(OC)c(OC)c(OC)c1NC(=O)c1ccc(S(=O)(=O)N(C)C)cc1`, the outcome was inactive and the cell number change was -4.59%. Regarding `CCc1nc(SCC(=O)NCc2ccco2)c2c(=O)n(C)c(=O)n(C)c2n1`, the compound was classed as inactive.

With `COc1ccc(S(=O)(=O)N2CCN(CC(=O)c3[nH]c(C)c(C(C)=O)c3C)CC2)cc1OC`, the “lipid storage change, negative = inhibition” value was 8.72% (inactive) and the cell number change was determined as 3.31%. As for `CC(C)C(NC(=O)c1ccccc1)C(=O)OCn1nnc2ccccc2c1=O` (configuration not stated), the Potency was 16.4 µM (active) and the cell number change was -15.7%. On to `Cc1cc(Br)cc2c1NC(=O)C2(O)CC(=O)c1ccco1` (configuration not stated), for which the cell number change is 3.68% and the lipid storage change, negative = inhibition was 9.35% [at 9.22 µM] (inactive).

For `COc1ccc(OC)c(NC(=O)CCN2CCN(Cc3ccccc3)CC2)c1`, the “lipid storage change, negative = inhibition” value is 16.5% (inactive) and the cell number change was determined as -0.977%. Taken in the same sequence, the figures for `COc1ccc(C(=O)N2CCN(S(=O)(=O)c3ccc(C)cc3)CC2)cc1S(=O)(=O)N1CCOCC1` were -18.5% (inactive) and 3.33%. Regarding `CC(C)[C@H](NS(=O)(=O)c1ccc(Cl)cc1)C(=O)OCC(=O)c1c(N)n(C)c(=O)n(C)c1=O`, the Potency is 29.1 µM (active) and the cell number change is -5.89%. For the compound `O=C(c1ccccc1)N(Cc1ccc(F)cc1)Cc1nc2ccccc2c(=O)[nH]1`, the “lipid storage change, negative = inhibition” value was 4.2% (inactive) and the cell number change stood at -10.1%.

For `CC(=O)Nc1cccc(C(=O)NC(C)c2ccc(S(N)(=O)=O)cc2)c1` (configuration not stated), the Potency is 1.64 µM (active) and the cell number change is 21.3%. As to `CC(C)COc1ccc(C/C(N)=N/n2cnnc2)cc1`, the Potency is 20.6 µM (active) and the cell number change is -24.2%. As to `O=C(/C=C/c1ccccc1[N+](=O)[O-])NCCN1C(=O)S/C(=C\c2ccc(F)cc2)C1=O`, the “lipid storage change, negative = inhibition” value was -24.8% (inactive) and the cell number change is -11.5%. Take `Cc1cc(C(=O)N2CCN(S(=O)(=O)c3ccccc3)CC2)c(C)o1`: the “lipid storage change, negative = inhibition” value is 21.7% (inactive) and the cell number change is 15.7%.

As for `O=C1NCCCC1C(=O)NCCN1C(=O)CCC1=O` (configuration not stated), the “lipid storage change, negative = inhibition” value is 0.15% (inactive) and the cell number change came to -2.23%. Turning to `O=C(Nc1nnc(SCC(=O)N2CCOCC2)s1)c1ccccc1`, the “lipid storage change, negative = inhibition” value is -24.1% (inactive). Take `C/C(=N/NC(=O)c1ccncc1)c1ccccc1`: the “lipid storage change, negative = inhibition” value is 27.6% (inactive) and the cell number change was -7.04%. As for `CCCn1c(-c2ccccc2)nc2c(=O)n(C)c(=O)[nH]c21`, the “lipid storage change, negative = inhibition” value is -1.42% (inactive) and the cell number change amounted to -15.6%.

Consider `CCN(C(=O)COC(=O)c1cnc(C)cn1)C1CCCCC1`, for which the “lipid storage change, negative = inhibition” value is 13.1% (inactive) and the cell number change was 18.1%. For `COc1cccc(NC(=O)CSc2nnnn2C2CCCC2)c1`, the Potency was 8.2 µM (active) and the cell number change was found to be -5.13%. As to `CC(C)Nc1nc2n(c(=O)n1)CCN2C(C)C`, the Potency was 4.11 µM (active) and the cell number change was 0.328%. As to `O=C(O)c1cccc2c1C(=O)c1ccc(-c3ccc(F)cc3F)cc1S2(=O)=O`, the call was inactive and the cell number change was found to be 1.93%.
